Measured values published in ChEMBL document CHEMBL3433997, “St. Jude Leishmania screening dataset” (2016).

Experiments:
Format in all cases: functional
[1] = molecular target: Solute carrier family 2, facilitated glucose transporter member 1 (Homo sapiens) (UniProt P11166); assay: ST_JUDE_LEISH: Cytotoxicity at 2uM final concentration against transgenic Leishmania Mexicana promastigotes LmGLUT1 that are glucose transport deficient and complemented with the human glucose transporter GLUT1. Activity is measured by DNA content using SYBR green in vitro
[2] = molecular target: Hexose transporter 1 (Plasmodium falciparum) (UniProt O97467); assay: ST_JUDE_LEISH: Cytotoxicity at 2uM final concentration against transgenic Leishmania Mexicana promastigotes LmPfHT that are glucose transport deficient and complemented with the Plasmodium falciparum hexose transporter. Activity is measured by DNA content using SYBR green in vitro
[3] = molecular target: Glucose transporter (Leishmania mexicana) (UniProt O61059); assay: ST_JUDE_LEISH: Cytotoxicity at 2uM final concentration against transgenic Leishmania Mexicana promastigotes LmGT2 that are glucose transport deficient and complemented with the L. Mexicana glucose transporter 2. Activity is measured by DNA content using SYBR green in vitro

Solute carrier family 2, facilitated glucose transporter member 1 (Homo sapiens), sequence (P11166 whole entry): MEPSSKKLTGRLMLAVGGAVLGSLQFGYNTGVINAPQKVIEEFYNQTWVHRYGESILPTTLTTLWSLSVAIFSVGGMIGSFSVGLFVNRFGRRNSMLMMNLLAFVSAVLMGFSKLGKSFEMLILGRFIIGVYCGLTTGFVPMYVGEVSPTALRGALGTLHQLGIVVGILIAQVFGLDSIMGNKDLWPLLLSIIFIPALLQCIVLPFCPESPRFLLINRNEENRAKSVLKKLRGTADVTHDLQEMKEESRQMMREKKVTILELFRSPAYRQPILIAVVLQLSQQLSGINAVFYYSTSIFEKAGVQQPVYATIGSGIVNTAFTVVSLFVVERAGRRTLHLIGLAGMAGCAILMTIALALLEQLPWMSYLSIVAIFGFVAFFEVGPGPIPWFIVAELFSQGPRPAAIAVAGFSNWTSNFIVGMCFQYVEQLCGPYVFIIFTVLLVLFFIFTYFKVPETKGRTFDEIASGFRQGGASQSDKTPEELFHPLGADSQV

| Structure (SMILES) | inhibition [1] [%] | inhibition [2] [%] | inhibition [3] [%] |
| --- | --- | --- | --- |
| CCn1cc(-c2cc(C(=O)Nc3ccc(OC)cc3C)c3ccccc3n2)c(C)n1 | 7.19 | 4.56 | 3.97 |
| Cc1cccc2nc(-c3ccc(-c4ccc(CNCCNC(=O)c5ccnn5C)cc4)cc3)[nH]c12 | -0.55 | 1.46 | -2.49 |
| NC1=NC2(CCCC2)C(c2ccc(Cl)c(Cl)c2)C(N)=N1 (stereo unspecified) | 2.63 | 3.21 | 4.7 |
| Cc1cc(N[C@@H](CC(C)C)C(=O)NCCCOC(C)C)nc(NCCc2ccc(F)cc2)n1 | 2.71 | 1.92 | 0.62 |
| CCc1cc2c(=O)c(-c3nc(C)cs3)c(N)oc2c(CN2CCCCC2)c1O | 3.22 | 2.22 | 3.34 |
| CCC(C)OC(=O)C1=C(C)NC2=C(C(=O)CC(c3ccc(OC)c(OC)c3)C2)C1c1ccc(C)o1 (stereo unspecified) | 2.36 | 8.1 | 3.8 |
| Cc1ncc([N+](=O)[O-])n1CCOC(=O)NC(Nc1ccc(Br)cc1)C(Cl)(Cl)Cl (stereo unspecified) | 2.8 | 0.15 | -1.63 |
| Oc1ccc(-c2nc3c4cc(I)ccc4c4ccc(I)cc4c3[nH]2)cc1 | 2.27 | -1.87 | -2.11 |
| Cc1nccn1CCNC(=O)CN1CCC2(CCC1=O)CC(=O)c1ccccc1O2 (stereo unspecified) | 8.32 | 7.32 | 7.28 |
| Nc1nc(N)c2c(Cl)c(N(Cc3ccccc3)Cc3ccccc3)ccc2n1 | 23.6 | 23.5 | 7.75 |
| CC1(C)NC(N)=NC(=N)N1OCCc1ccccc1 | 1.18 | 0.77 | 0.66 |
| COc1ccc2c(c1)[nH]c1c(/C=C/c3ccc([N+](=O)[O-])cc3)nccc12 | 3.75 | 4.42 | 3.6 |
| N#Cc1ccc(-c2ccc(C(=O)NCCCCN3CCC(c4ccc5c(c4OCC(N)=O)CCCC5)CC3)cc2)cc1 | 1.23 | 0.2 | 1.1 |
| CC(C)Nc1cc(C(=O)N[C@@H](Cc2ccccc2)[C@H](O)CNCc2cccc(C(F)(F)F)c2)c(F)c(N2CCCCS2(=O)=O)c1 | 7.12 | 6.09 | 7.07 |
| O=C1OC(c2ccccc2)(c2ccccc2)CN1C1CCN(Cc2ccc(O)c(Cl)c2)C1 (stereo unspecified) | 1.71 | 1.04 | -0.68 |
| COc1ccc(-c2cccc(NC(=O)c3cccc(C#N)c3)c2)cc1CN1CCN(C)CC1 | 4.2 | 2.19 | 3.24 |

| Structure (SMILES) | inhibition [1] [%] | inhibition [2] [%] | inhibition [3] [%] |
| --- | --- | --- | --- |
| Clc1ccc(Nc2nc(NCc3ccccc3)nc(N/N=C/c3ccccn3)n2)cc1 | 83.7 | 83.5 | 77.6 |
| Cc1cc(N(CCCN(C)C)Cc2cc(F)cc(F)c2)nc(Nc2ccc(Cl)cc2)n1 | -0.3 | 0.46 | 1.83 |
| CN(c1ccc(NC(=O)Nc2cc(C(C)(C)C)on2)cc1)c1ccnc(NCCOC(=O)Nc2cc(C(C)(C)C)on2)n1 | 10.6 | 7.48 | 11.5 |
| O=C(Nc1ccc2ccccc2c1)c1ccc(CN2CCC(Cc3ccccc3)CC2)cc1 | -2.67 | -3.63 | 7.65 |
| Cc1noc(C)c1-c1ccc2c(Nc3ccccc3C(C)(C)C)c(C(=O)NCc3ccc(OC(C)C)cc3)cnc2c1 | 3.36 | 4.36 | 5.28 |
| CN1CCC(Oc2ccc(NC(=O)c3ccc4c(=O)n(Cc5ccccc5)cnc4c3)cc2Cl)CC1 | 32.8 | 57.4 | 8.76 |
| Cc1cnc(N2CCN(CCCN3CCCC3)CC2)nc1Oc1ccc(-n2ccnc2)cc1 | 2.28 | 2 | 3.96 |
| CCN(CC)/C(=N\CCCCCC/N=C(\NC(=N)c1ccc(Cl)cc1)N(CC)CC)NC(=N)c1ccc(Cl)cc1 | 1.79 | 2.4 | 2.59 |
| Nc1c2c(nc3ccccc13)C(=Cc1ccc(O)cc1)CCC2 | 5.91 | 8.35 | 2.9 |
| CC(C)CNCc1ccc(-c2ccc(CN(CCCN3CCN(C)CC3)C(=O)CCC3CCCC3)cc2)cc1 | 55.1 | 52 | 3.97 |
| O=C(c1cccc(Br)c1)N1CCN(c2ccc([N+](=O)[O-])c(NC3CC3)c2)CC1 | 4.9 | 4.63 | 1.63 |
| O=C(NC1CC1)c1ccc2cc(C(=O)N3Cc4ccccc4C(c4ccccc4)C3)ccc2c1 (stereo unspecified) | 2.37 | -0.61 | -1.42 |
| O=C(NCCNc1ccnc(Nc2ccc(F)cc2)n1)Nc1ccc2c(c1)OCO2 | 1.78 | 0.82 | 0.6 |
| C(=N\Nc1nccc2sc(-c3ccccc3)cc12)/c1cccnc1 | 4.32 | 3.5 | 3.16 |
| COc1ccccc1C1CCN(Cc2csc(NC(=O)c3ccc(-c4ccc(C(F)(F)F)cc4)cc3)n2)CC1 | 7.33 | 6.58 | 3.56 |
| CCCCCN1CCN(Cc2cccc(NC(=O)c3ccc(Cl)c(Cl)c3)c2)CC1 | 1.39 | 1.08 | 1.32 |
